Measured values taken from the supplement of paper PMC11417369.
In all, about 25,000 sequences were measured (“ln(normalized median fluorescence intensity)”: median about 9.7, highest 2% from about 11 on). The sample as a whole holds a higher share of the highest values than the screen did.

These sequences were tested on PfAP2-HC AP2 domain (GST-tagged) (assay: gcPBM binding intensity (ln(normalized median fluorescence intensity)); higher = stronger DNA binding).
How it was run: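 In this array assay, P. falciparum DNA-binding domains with a GST tag, expressed in E. coli, were applied for 1 h to primer-extended double-stranded 36-bp intergenic genomic probes and negative controls on an Agilent 4 × 180k array. Bound protein was visualised with Alexa488 anti-GST antibody at 488 nm. Binding intensity is the highest Masliner-normalised natural-log median intensity across replicate spots of either probe orientation.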

| Sequence | gcPBM binding intensity (ln) |
| --- | --- |
| TTGTTTTTTTTTTCTATAAGCATAAAAATGATATAA [XGTACX_negctrl_site356] | 9.27 |
| AAAAAAAAAAAACACACACACACACCGACAAAATAT [CACACA_site8411] | 10.8 |
| TTTAAATACAGACATACACACATACACCCACATATA [CACACA_site8078] | 10.2 |
| TATAAAAATAGGATTTGTACATATAAAAAAGGAAAA [XGTACX_site8678] | 9.73 |
| AAATTTGGCAAACACACACACACACCCACACCCACA [CACACA_site8095] | 11.4 |
| CATATAAAAGGACACACACACACATATATATATATA [CACACA_site4674] | 11.6 |
| AAAACTATAAAAATTTTACACACTGTTTTTAAATAA [CACACA_site3667] | 9.57 |
| TACATACACGGACACACACACATATATATATATATA [CACACA_site5883] | 10.7 |
| GTAAAAAAATAGCACACACACAAAAACACGCACAAA [CACACA_site6723] | 11.4 |
| TTAATGTACAGACACCCACACACAAACAAATATATA [CACACA_site8888] | 10.2 |
| AACAAAAAAACAAACACACACACACGCATATTTATA [CACACA_site7680] | 11.2 |
| TATATTATTCATTAAGCACACATTATTTTTATAATA [CACACA_site6056] | 9.69 |
| ATAGACAGCGCACAAACACACAAACACAGACCCCCA [CACACA_site4409] | 10.2 |
| AAAAGAAAAAGAAAAACACACATAAATATAAATATA [CACACA_site1879] | 10.2 |
| AGAAAAGAAATTAGTTGTACTCTGATGAATTATCCT [XGTACX_site6284] | 9.5 |
| GAAATAAGTTAAAATAGTACGTAGTGTTCCTTAAGT [XGTACX_site6557] | 9.81 |
| ATCGGTAATATTAACACACACATTTATTTATATTTA [CACACA_site6638] | 10.1 |
| ATGTGTTTCTTCAATTGTACTAAAAGGTATATATTG [XGTACX_site4608] | 9.63 |
| AAAGAAAAAAAAAACACACACACACCCATTCAATAT [CACACA_site38] | 11.4 |
| AGGATACACGGACACACACACATATATATATATATA [CACACA_site4654] | 10.6 |
| CACCCACTAATAAACACACACATATATATATATATA [CACACA_site389] | 10.4 |
| TAACTTTTTTTTTTTTTTTTTTAACTTTTATGTAAT [GTGCAC_negctrl_site156] | 9.45 |

| Sequence | gcPBM binding intensity (ln) |
| --- | --- |
| AAAACAAATAGACACGCACACAAAAAAAAAAAAAAA [CACACA_site801] | 10.3 |
| AATGTACCCACACCCACACACAAACAAATATATATA [CACACA_site2751] | 10.2 |
| TAAAATAACTCACAAAGTACAAAAATAAGCATATGA [XGTACX_site7046] | 9.79 |
| AAATAAATAATATGTAAACACACAAAAAATAAAAAT [CACACA_site8307] | 10.3 |
| ATCAAGCACGAACACACACACACACGCACGCCCACA [CACACA_site6308] | 11.4 |
| GCCGCACCCAGATACGCACACAAGAAAAAAATATTC [CACACA_site3456] | 9.8 |
| CTATGAACACACACATGTACATATATTAACTCGCTA [XGTACX_site8805] | 9.98 |
| TTCTTTAAAATATTATGTACACATTGCGAACAGTTT [XGTACX_site5418] | 9.76 |
| TATTTATATGGACACACACACATATAAATAAATAAA [CACACA_site6346] | 10.2 |
| CATATACACGAACACACACACATATATATATATATA [CACACA_site4437] | 10.5 |
| ATAATATAACAATACGCACACGTATACAAAAAAAAA [CACACA_site5703] | 9.99 |
| TAATTATGCAGACACACACACACACCCAACTAAAAA [CACACA_site2569] | 10.4 |
| TTGTAGGTAAATATGTGTACGCATTATTATTCTTAA [XGTACX_site216] | 9.58 |
| TACACATACAGACATACACACATACACATATACACA [CACACA_site6918] | 10.5 |
| TATATATAGAAACACACACACATATATATATATATT [CACACA_site4115] | 10.5 |
| TTTATTAATGGACACACACACACACCCAAAATAAAA [CACACA_site4294] | 10.5 |
| TAGATACATAAAAGTGGTACATATATATATATATAT [XGTACX_site6263] | 9.85 |
| TTTCGTCATTTTGTTTTTAATTCTACAATTTAGTTA [XGTACX_negctrl_site286] | 9.66 |
| AACGCACGAGGACACACACACATATTTATATTTATA [CACACA_site6608] | 11.4 |
| AAAAAAAAAAAACACACACACACATACAAAATATAT [CACACA_site1448] | 11.3 |
| ATATATTTATATATATGTACATATTATGTTAAGAAA [XGTACX_site1111] | 9.69 |
| TATATATAAATAAACACACACAAATATAATAAAAAA [CACACA_site3526] | 10.9 |

| Sequence | gcPBM binding intensity (ln) |
| --- | --- |
| ACAAGAGAAAAAAATACACACAAGATAAAAATGTAT [CACACA_site607] | 9.95 |
| AATTAACAAAAACACACACACACACCCACAAAAAAA [CACACA_site517] | 11.4 |
| GGAATAACCAGACACACACACACATATAAATATGTA [CACACA_site7632] | 11.2 |
| TATAAATACATCCTATACTTCTCTTTTACAGTTTTA [CACACA_negctrl_site1283] | 9.62 |
| AAAAAAAAAAAAAACACACACACACGCATAAATATA [CACACA_site6217] | 11.5 |
| ATATAGAAAATGCATACACACTTTATAAATATATTT [CACACA_site6553] | 9.82 |
| TAGGGATTATACCACACACACATACACATAAATATA [CACACA_site3178] | 10.3 |
| TAAATAAAAAGACACACACACATATTTATATTTATA [CACACA_site7135] | 10.4 |
| TATATAATATATATGACACACATATTTATATAAATA [CACACA_site4054] | 9.57 |
| AAATATATATATATAATACACACTAAAGTAACATAA [CACACA_site2870] | 10 |
| AAAACAAACAGACACACACACATATATATATATATA [CACACA_site3655] | 10.8 |
| TATACATATATATACACACACACATATATATATATA [CACACA_site1299] | 10.1 |
| AAAAAAAAAAGACACACACACACATACACATACATA [CACACA_site7362] | 11.1 |
| AAAAAAAAGAAAAACACACACATATTTATTTATAAC [CACACA_site6600] | 10.2 |
| AGCTCTATATTTTACACATGCGATTTGGATATATAT [TGCATGCA_site105] | 9.84 |
| CACAAACAAAAACACACACACACACCCACAAAAATG [CACACA_site2429] | 11 |
| TGAAAATGGGAACCGTGTACAGGGCAGTTATAGGGG [XGTACX_site2950] | 9.87 |
| TTTTGAAGTAATACATGTACTTAAATTACTAAAAAA [XGTACX_site1955] | 9.47 |
| CATACATACATACATACACACATACATATGTATTTA [CACACA_site5384] | 9.99 |
| GAATATAAACATATTACACACATCTATCTGTACATT [CACACA_site5114] | 9.97 |
| TATCATTTGGTCTTTTACTTTTTCTGTTTTTTTTTT [CACACA_negctrl_site976] | 9.91 |
| ATTTGGCAGAAACACACACACACACCCACCCACATA [CACACA_site589] | 10.5 |

| Sequence | gcPBM binding intensity (ln) |
| --- | --- |
| AAAGGATGTAATATAAACATATATATGTATATATAT [TGCATGCA_negctrl_site347] | 9.79 |
| AGATATAAGAAAAGCACACACACACTAGAAAAAAAA [CACACA_site5559] | 11 |
| AAAAAAATAAAACACACACACAAAAAAATAAAAATA [CACACA_site465] | 10.8 |
| AATATATACATATATACACACACATATATATATATA [CACACA_site8907] | 10.2 |
| ACGATATTTTTGGTGACACACATATATATATATATA [CACACA_site126] | 9.8 |
| GATGATTATATATATACGCACACTTTTTTTTTTTTT [CACACA_site2652] | 9.94 |
| TATTGTTGTTCATGTACACACTATAATAAAAGCAAT [CACACA_site6148] | 9.62 |
| TTTTAAATTTAATTTACACACTTTTCATAGCATTGA [CACACA_site3794] | 9.61 |
| CAGTTTAATTTACATAGTACATAATATTTTAATTTT [XGTACX_site1793] | 9.65 |
| AATGGAAAAATAGGCACACACACATATATACATATA [CACACA_site1298] | 10.6 |
| AAATAATTTACTTAATGTACATATATATATATATAT [XGTACX_site8594] | 9.78 |
| AAAAAAAAAAGACACACACACACACTAATACATACA [CACACA_site6473] | 11.4 |
| ATAGACAGCGCACAAACACACAAACACCCACCCACA [CACACA_site8043] | 10.1 |
| AAAAAATATGCATATACACACATATGTATAAATAAC [CACACA_site7090] | 10.1 |
| AAAAAAAAAAAAAACACACACACACGCATACAAAAT [CACACA_site6794] | 10.6 |
| TATATATATGGACACACACACACATATATATATATA [CACACA_site6121] | 11.3 |
| ATATATATATATATAACACACGCAAAAAAATTAAAT [CACACA_site8395] | 10.1 |
| AAAAAAAAAAGAACCCGTACATAAATAATATATATA [XGTACX_site164] | 9.73 |
| TTATACACAAAAAAAAAAATATATATATATATATAT [XGTACX_negctrl_site5] | 9.49 |
| TGCACAAAATTATGCACACACCTAAAATTAATTTTT [CACACA_site5596] | 9.8 |
| AAACAATTTTTTAAAAGTACTTGAAAATTGTGAAAT [XGTACX_site2461] | 9.63 |
| TACATAAATTAAAACACACACACACTAAAAAAAAAA [CACACA_site7130] | 10.5 |
